Values without a mark were called inactive. Records with an inconclusive call do not appear. Activity calls are given as the source filed them. Unless noted, calls come from the whole dose curve.

8 molecules from PubChem BioAssay (Tox21) can be followed below.

A short description of assay [1]: Nuclear factor erythroid 2-related factor 2/antioxidant responsive element (Nrf2/ARE) small molecule agonists: qHTS cell viability counter screen in human keratinocytes (AID 1919968; active = well fitted curve in the direction sought with a large enough effect in the repeat runs; an effect the other way counts as inactive or inconclusive; note: nearly all actives have a fitted effect of over 55% in size; note: potency is the fitted concentration of half-maximal effect). Summed up:
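Stably transfected HaCaT (KeratinoSens), 1,500/well. Test agents in DMSO were applied for 23 h, 37 C/5% CO2. CellTiter-Fluor was incubated 1 h before the fluorescence read.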
Background: qHTS replaces the single test concentration by a dilution series.

Assay [2] is described as follows: Nuclear factor erythroid 2-related factor 2/antioxidant responsive element (Nrf2/ARE) small molecule agonists: luciferase reporter gene qHTS assay in human keratinocytes (AID 1919969; note: nearly all actives have a fitted effect of over 35% in size). (In general: In a reporter assay the amount or activity of a reporter protein is the signal.)
In assay [3] the target is Gonadotropin-releasing hormone receptor (Homo sapiens) (UniProt P30968). Nature of the assay: Human gonadotropin-releasing hormone receptor (GnRHR) small molecule agonists, calcium flux assay in GnRHR-HEK293 cells (AID 1920063). Note: nearly all actives have a fitted effect of over 35% in size. Summed up:
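Stable human GnRHR HEK293 line. 18 h plating, then calcium dye for 1 h at 37 C. Agonist-mode compound addition from DMSO stocks; fluorescence monitored 3 min.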

The target of assay [4] is KiSS-1 receptor (Homo sapiens) (UniProt Q969F8). Nature of the assay: Human kisspeptin (KISS1R) small molecule agonists, calcium flux assay in KISS1R-HEK293 cells (AID 1920064; active = well fitted curve in the direction sought with a large enough effect in the repeat runs; an effect the other way counts as inactive or inconclusive). Put shortly:
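After overnight (18 h) culture at 37 C/5% CO2, human KISS1R-HEK293 cells received calcium dye for 1 h, then test compound; emission at 540 nm (excitation 480 nm) was tracked for 3 min.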
Background: Calcium flux is commonly read through the fluorescence of an indicator in the cells.

A short description of assay [5]: G protein-coupled receptor (GPCR) small molecule agonists, calcium flux assay: HEK293 wild type cell line counter screen (AID 1920065). Summed up:
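Following 18 h incubation at 37 C/5% CO2, plates got calcium dye for 1 h; compounds, ATP or DMSO were then pinned in and fluorescence followed kinetically (480/540 nm).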

Assay [6] can be described thus: p53 small molecule agonists, cell-based qHTS assay with rat liver microsomes (AID 1963578). Summed up: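 Read-out is beta-lactamase reporter fluorescence (LiveBLAzer, 2 h, room temperature, dark) in p53RE-bla cells treated 16 h at 37 C with compound, rat liver microsomes and NADPH, both 0.5 mg/mL final.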
The nature of assay [7]: p53 small molecule agonists, cell-based qHTS assay with human liver microsomes: qHTS cell viability counter screen (AID 1963579). Note: nearly all actives have a fitted effect of over 45% in size. Summed up:
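Cells carrying the p53 response-element beta-lactamase reporter are treated for 16 h at 37 C with test compounds in the presence of human liver microsomes and NADPH (both 0.5 mg/mL final); ATP-based CellTiter-Glo luminescence then reports viability.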

A short description of assay [8]: p53 small molecule agonists, cell-based qHTS assay with rat liver microsomes: qHTS cell viability counter screen (AID 1963580). Note: nearly all actives have a fitted effect of over 45% in size. Summed up: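 Luminescent ATP readout (CellTiter-Glo, 30 min at room temperature) reports viability of p53RE-bla HCT-116 cells after 16 h at 37 C with test compounds under metabolic activation by rat liver microsomes and NADPH at 0.5 mg/mL final each.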

The nature of assay [9]: p53 small molecule agonists, cell-based qHTS assay: qHTS cell viability counter screen (AID 1963581). Note: nearly all actives have a fitted effect of over 45% in size. Put shortly: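 qHTS counter screen: 16 h compound exposure at 37 C of p53RE-bla HCT-116 cells (4,000 per well, seeded 5 h prior), cell viability by ATP luminescence.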
The target of assay [10] is 5-hydroxytryptamine receptor 2A (Homo sapiens) (UniProt P28223). Put plainly: 5-hydroxytryptamine receptor 2A (HTR2A) small molecule antagonists, cell-based qHTS assay (AID 1963586). Note: nearly all actives have a fitted effect of over 45% in size. Summed up:
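CHO cells stably expressing human HTR2A were plated for 18 h at 37 C, then loaded with calcium dye for 1 h. Compounds were preincubated 5 min at room temperature before DOI (4 nM solution) was added. Kinetic fluorescence was read for 3 min.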

Assay [11] has the same target. Put plainly: 5-hydroxytryptamine receptor 2A (HTR2A) small molecule agonists, cell-based qHTS assay (AID 1963587). Note: nearly all actives have a fitted effect of over 30% in size. Put shortly:
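HTR2A-CHO cells, plated 18 h at 37 C/5% CO2, dye-loaded 1 h at 37 C; compounds in DMSO added by pin tool (agonist mode). Intracellular calcium flux read as kinetic fluorescence on FDSS over 2 min at 1 s intervals.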

For assay [12], the target named is Muscarinic acetylcholine receptor M1 (Homo sapiens) (UniProt P11229). Put plainly: Cholinergic receptor muscarinic 1 (CHRM1) small molecule antagonists, cell-based qHTS assay (AID 1963588). Note: nearly all actives have a fitted effect of over 40% in size. Put shortly: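 Compounds were tested at 15 concentrations in three independent runs. Dye-loaded CHRM1-CHO cells were exposed 5 min at room temperature before stimulation by acetylcholine added at 50nM. Intracellular calcium was read kinetically on FDSS for 3 min.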
Chain of Muscarinic acetylcholine receptor M1 (Homo sapiens) (P11229 whole entry, looked up): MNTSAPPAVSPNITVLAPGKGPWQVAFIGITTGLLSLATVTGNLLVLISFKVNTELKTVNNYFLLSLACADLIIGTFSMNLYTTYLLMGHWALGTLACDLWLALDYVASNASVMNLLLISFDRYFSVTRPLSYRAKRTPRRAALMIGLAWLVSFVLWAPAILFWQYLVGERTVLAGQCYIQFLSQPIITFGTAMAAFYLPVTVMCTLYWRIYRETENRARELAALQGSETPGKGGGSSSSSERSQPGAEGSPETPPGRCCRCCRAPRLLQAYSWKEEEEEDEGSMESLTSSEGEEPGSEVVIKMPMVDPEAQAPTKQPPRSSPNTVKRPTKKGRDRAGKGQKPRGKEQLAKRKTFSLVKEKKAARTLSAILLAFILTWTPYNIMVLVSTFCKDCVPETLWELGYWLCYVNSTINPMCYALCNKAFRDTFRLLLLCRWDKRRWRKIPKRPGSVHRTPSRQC

The target is the same in assay [13]. Nature of the assay: Cholinergic receptor muscarinic 1 (CHRM1) small molecule agonists, cell-based qHTS assay (AID 1963589). Note: nearly all actives have a fitted effect of over 35% in size. Summed up: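 Kinetic fluorescence (1 s intervals) of calcium-sensitive dye in human M1 CHO cells after compound addition; cells pre-incubated 18 h at 37 C/5% CO2 and dye-loaded 1 h.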
Assay [14] in a line: cAMP Responsive Elements (CRE) small molecule agonists, cell-based qHTS assay (AID 1963590). Summed up: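 Test agents in DMSO were incubated 3 h at 37 C/5% CO2 with CRE-bla HEK 293T cells seeded 18 h earlier; LiveBLAzer B/G FRET substrate was added and read after 2 h at room temperature.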
The target in assay [15] is Beta-2 adrenergic receptor (Homo sapiens) (UniProt P07550). Put plainly: Adrenergic beta2 receptor (ADRB2) small molecule antagonists, cell-based qHTS assay (AID 1963592). Note: series mostly up to about 92 µM; nearly all actives have a fitted effect of over 50% in size. Put shortly:
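Assay format: CHO-ADRB2 cells, 18-20hr seeding at 37C/5% CO2, then compound plus 1nM isoproterenol agonist mix for 0.5hr RT. Homogeneous time-resolved fluorescence cAMP detection after 1hr, expressed as 665/615 nm ratio.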

In assay [16] the target is D(2) dopamine receptor (Homo sapiens) (UniProt P14416). Nature of the assay: Dopamine D2 receptor (DRD2) small molecule agonists, cell-based qHTS assay (AID 1963594). Note: nearly all actives have a fitted effect of over 35% in size. Summed up:
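HEK293 cells stably expressing DRD2 were cultured 24 h at 37 C, then given Ro20-1724 (0.1 mM final) and compounds for 10 min at room temperature. NKH477 (200nM) was then added for 30 min. cAMP was read by HTRF.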

Assay [17] shares this target. Put plainly: Dopamine D2 receptor (DRD2) small molecule antagonists, cell-based qHTS assay (AID 1963595; active = well fitted inhibition curve with a large enough effect in the signal ratio in the repeat runs, with a control signal flat; the % refers to the signal ratio). Summed up:
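Stable D2 receptor HEK293 line, 24 h after seeding. Compound preincubated 10 min, then quinpirole (12 nM) with forskolin analogue NKH477 (200 nM), 30 min, room temperature. Detection by time-resolved FRET of cAMP.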

Assay [18] in a line: p53 small molecule agonists, cell-based qHTS assay (AID 1963582; active = well fitted activation curve with a large enough effect in the signal ratio in the repeat runs, not every such curve was filed as active; the % refers to the signal ratio). Put shortly:
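Measured: fluorescence from cleaved LiveBLAzer substrate. System: p53RE-bla cells, 16 h compound treatment at 37 C, 2 h substrate step at room temperature.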

The target of assay [19] is Beta-2 adrenergic receptor (Homo sapiens) (UniProt P07550). Put plainly: Adrenergic beta2 receptor (ADRB2) small molecule agonists, cell-based qHTS assay (AID 1963593).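 Note: CHO cells stably overexpressing human ADRB2.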 Put shortly:
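CHO cells stably over-expressing ADRB2 were plated overnight at 37C, then dosed with compounds plus a stimulation mix containing 100uM IBMX and 25uM Ro-20-1724 for 0.5hr at room temperature. cAMP was measured by HTRF competition, 1hr.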

The nature of assay [20]: cAMP Responsive Elements (CRE) small molecule antagonists, cell-based qHTS assay (AID 1963591; active = well fitted inhibition curve with a large enough effect in the signal ratio in the repeat runs, not every such curve was filed as active; the % refers to the signal ratio). Put shortly: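 Reporter line CRE-bla HEK 293T in dialyzed-FBS DMEM; cells preincubated 18 h, treated 3 h with compound plus NKH477 (0.25 uM final); LiveBLAzer FRET, 2 h RT.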
% is set by controls: 0 for no effect and ±100 for the full control effect.

Chain of Beta-2 adrenergic receptor (Homo sapiens) (P07550 whole entry, looked up): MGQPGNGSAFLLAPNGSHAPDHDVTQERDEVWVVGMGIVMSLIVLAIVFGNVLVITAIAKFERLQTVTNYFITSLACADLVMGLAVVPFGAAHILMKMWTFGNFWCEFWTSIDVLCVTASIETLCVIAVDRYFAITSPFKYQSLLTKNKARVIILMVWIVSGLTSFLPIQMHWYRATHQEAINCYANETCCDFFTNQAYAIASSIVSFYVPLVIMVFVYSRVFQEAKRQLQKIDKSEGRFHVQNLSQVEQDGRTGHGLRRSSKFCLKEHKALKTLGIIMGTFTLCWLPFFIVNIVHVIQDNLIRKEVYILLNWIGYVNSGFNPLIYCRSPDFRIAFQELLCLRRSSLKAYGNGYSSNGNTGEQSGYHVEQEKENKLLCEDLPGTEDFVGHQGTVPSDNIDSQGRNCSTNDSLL
Chain of 5-hydroxytryptamine receptor 2A (Homo sapiens) (P28223 whole entry, looked up): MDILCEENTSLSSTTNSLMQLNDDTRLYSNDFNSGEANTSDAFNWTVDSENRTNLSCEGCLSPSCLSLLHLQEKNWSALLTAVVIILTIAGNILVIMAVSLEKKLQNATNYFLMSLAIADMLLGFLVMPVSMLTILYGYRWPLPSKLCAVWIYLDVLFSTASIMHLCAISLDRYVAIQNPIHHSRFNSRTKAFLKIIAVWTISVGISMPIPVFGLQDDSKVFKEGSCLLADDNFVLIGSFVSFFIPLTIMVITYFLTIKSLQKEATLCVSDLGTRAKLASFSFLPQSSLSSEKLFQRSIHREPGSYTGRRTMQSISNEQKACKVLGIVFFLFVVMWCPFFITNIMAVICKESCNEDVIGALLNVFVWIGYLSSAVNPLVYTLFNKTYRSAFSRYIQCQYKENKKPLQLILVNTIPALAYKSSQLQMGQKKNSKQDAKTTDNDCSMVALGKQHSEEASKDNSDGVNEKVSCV
Chain of D(2) dopamine receptor (Homo sapiens) (P14416 whole entry, looked up): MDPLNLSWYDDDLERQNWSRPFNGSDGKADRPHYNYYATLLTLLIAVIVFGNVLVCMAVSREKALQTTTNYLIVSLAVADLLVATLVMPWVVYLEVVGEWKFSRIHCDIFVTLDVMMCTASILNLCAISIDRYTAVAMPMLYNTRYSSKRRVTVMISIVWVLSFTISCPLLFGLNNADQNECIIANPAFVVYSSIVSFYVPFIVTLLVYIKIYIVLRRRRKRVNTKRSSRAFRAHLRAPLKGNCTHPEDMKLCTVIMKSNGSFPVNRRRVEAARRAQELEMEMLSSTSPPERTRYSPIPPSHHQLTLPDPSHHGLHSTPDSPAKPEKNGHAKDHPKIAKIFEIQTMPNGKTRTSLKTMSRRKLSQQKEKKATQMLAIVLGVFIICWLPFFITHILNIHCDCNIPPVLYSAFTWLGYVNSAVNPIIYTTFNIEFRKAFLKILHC
Chain of KiSS-1 receptor (Homo sapiens) (Q969F8 whole entry, looked up): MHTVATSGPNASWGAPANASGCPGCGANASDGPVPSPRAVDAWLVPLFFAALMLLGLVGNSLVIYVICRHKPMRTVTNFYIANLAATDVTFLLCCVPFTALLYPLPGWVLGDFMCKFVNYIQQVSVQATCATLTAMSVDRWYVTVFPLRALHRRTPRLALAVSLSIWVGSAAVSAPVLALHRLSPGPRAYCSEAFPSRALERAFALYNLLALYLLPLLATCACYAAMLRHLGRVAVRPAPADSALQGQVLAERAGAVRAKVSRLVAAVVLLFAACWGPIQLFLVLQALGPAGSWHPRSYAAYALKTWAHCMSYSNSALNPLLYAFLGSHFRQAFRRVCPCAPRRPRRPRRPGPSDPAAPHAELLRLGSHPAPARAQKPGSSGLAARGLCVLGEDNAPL
Chain of Gonadotropin-releasing hormone receptor (Homo sapiens) (P30968 whole entry, looked up): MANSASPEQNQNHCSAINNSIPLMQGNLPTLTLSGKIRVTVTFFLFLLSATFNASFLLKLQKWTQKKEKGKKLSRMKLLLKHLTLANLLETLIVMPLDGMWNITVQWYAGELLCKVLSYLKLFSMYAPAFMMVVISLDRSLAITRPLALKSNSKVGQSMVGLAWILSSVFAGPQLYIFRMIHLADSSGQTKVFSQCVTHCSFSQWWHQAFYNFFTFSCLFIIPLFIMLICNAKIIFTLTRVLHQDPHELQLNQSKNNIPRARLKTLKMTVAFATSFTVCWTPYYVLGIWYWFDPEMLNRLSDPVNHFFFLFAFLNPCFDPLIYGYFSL

On to `CC(=O)OC(C)c1ccccc1` (configuration not stated), for which the Potency result in [1], in [2], in assay [3], in assay [6], in assay [7] and in assay [8] was “inactive” throughout. Further, the Potency result in assay [9], in assay [10], in [11], in [12], in assay [13] and in [14] was “inactive” each time. The Potency entry in assay [15], in assay [16] and in assay [17] was “inactive” in each case. For the same molecule, the outcome in assay [4] and in assay [5] was inactive.

As for `COc1cc(C(=O)NS(=O)(=O)c2ccccc2C)ccc1Cc1cn(C)c2ccc(NC(=O)OC3CCCC3)cc12`, the Potency entry in assay [1], in [2], in [3], in [6], in assay [8] and in [18] was “inactive” in each case. Also, the Potency result in [15], in assay [19] and in [16] was “inactive” each time. Besides, the result in [4] and in [5] was inactive.

On to `Cc1cc(S(=O)(=O)O)ccc1N=Nc1c(O)ccc2ccccc12`, for which the Potency in assay [1] was 43.3 µM (active). Besides, the Potency result in [2], in [3], in assay [6], in assay [7], in assay [8] and in assay [11] was “inactive” throughout. The Potency entry in [12], in [13], in [14], in [20], in assay [16] and in [17] was “inactive” in each case. Moreover, the outcome in [4] and in [5] was inactive.

In the case of `C/C=C(/C(=C/C)c1ccc(OC(C)=O)cc1)c1ccc(OC(C)=O)cc1`, the Potency entry in assay [1], in assay [2], in [3], in assay [6], in assay [7] and in [8] was “inactive” each time. The Potency result in assay [9], in [11], in assay [12], in [13], in assay [14] and in assay [15] was “inactive” in each case. Also, the Potency result in assay [16] and in assay [17] was “inactive” each time. The result in assay [4] and in assay [5] was inactive.

With `FC(F)(F)C(F)(F)C(F)(F)C(F)(F)C(F)(F)C(F)(F)C(F)(F)C(F)(F)C(F)(F)C(F)(F)F`, the results for the activity change, negative = cytotoxicity in [1], in assay [7] and in assay [8] were 2.36% [at 8.39 µM], 2.89% [at 5.99 µM] and -0.558% [at 5.99 µM], respectively. In addition, the activity, positive = activation in [2] was -2.47% [at 8.39 µM]. Also, the activity change in assay [3] is 0.129% [at 5.22 µM, hits give high values]. Moreover, the activation in [4] is -3.4% [at 6.97 µM]; in [5], -1.63% [at 5.23 µM]; in assay [6] it was -3.19% [at 5.99 µM]; in assay [11], 9.84% [at 7.02 µM]; in assay [13], -0.0294% [at 6.97 µM]; in assay [14], -1.41% [at 8.39 µM]. For the same molecule, the activation in [16] was -0.702% [at 8.39 µM]. In addition, the activity, negative = inhibition in [10] was -16.5% [at 5.62 µM]. Further, the results for the activity change, negative = inhibition in assay [20], in assay [15] and in assay [17] were -8.96% [at 8.39 µM], 4.67% [at 8.39 µM] and 10.1% [at 8.38 µM], respectively.

With `CC(=O)O[C@@H]1CC2CCC1(C)C2(C)C` (some centres not stated), the Potency entry in [1], in assay [2], in assay [3], in assay [6], in assay [7] and in [8] was “inactive” throughout. Also, the Potency entry in [10], in [11], in [12], in assay [13], in [14] and in assay [20] was “inactive” each time. Further, the Potency entry in assay [19] and in assay [17] was “inactive” in each case. The result in assay [4] and in assay [5] was inactive.

With `CC(C)c1ccc(C(=O)N=C(N)N)cc1S(C)(=O)=O`, the Potency entry in assay [1], in assay [2], in assay [3], in [6], in assay [7] and in assay [8] was “inactive” in each case. Also, the Potency entry in assay [9], in assay [10], in assay [11], in assay [12], in [13] and in assay [14] was “inactive” throughout. The Potency result in assay [15] and in assay [17] was “inactive” in each case. Besides, the result in [4] and in [5] was inactive.

In the case of `CN1[C@@H]2CC[C@H]1CC(OC(=O)C(O)c1ccccc1)C2` (some centres not stated), the Potency result in assay [1], in assay [2], in [3], in assay [6], in assay [8] and in [9] was “inactive” each time. The Potency entry in assay [18], in assay [14], in assay [20], in [15], in [19] and in assay [16] was “inactive” in each case. In addition, the Potency entry in [17] is “inactive”. In addition, the outcome in assay [4] and in assay [5] was inactive.
